Experimental data from PubChem BioAssay (EPA / NIEHS).
Results filed as inconclusive are left out. Calls of active or inactive are those of the source. How the source made its calls, unless noted: active means hit-call score of the fitted dose curve at least 0.9, where 1 is the maximum; inactive means score below 0.9.

Test system: not listed separately
Assay: ATG_TGFb_CIS: Attagene CIS-FACTORIAL HepG2 Assay for human Transforming Growth Factor (TGF) (AID 2282967)
Conditions: HepG2 Attagene CIS TGFb reporter, mRNA transcription; actives raise or lower the signal
Method in brief: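 Liver HepG2 line, cis-factorial reporter panel, 24 h dosing. Quantitation: RT-PCR products labeled with 6-FAM, cut with HpaI, resolved by capillary electrophoresis; DMSO-referenced bidirectional analysis.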

| SMILES | outcome | AC50 |
| --- | --- | --- |
| CCCC[n+]1ccccc1 | inactive | – |
| C=C(C)[C@@H]1CC[C@@H](C)C[C@@H]1O | inactive | – |
| Cc1ccccc1C=O | inactive | – |
| Nc1cccc(S(=O)(=O)c2cccc(N)c2)c1 | inactive | – |
| O=C(O)CCCCCCCCCCC(=O)O | inactive | – |
| O=Nc1ccc(Nc2ccccc2)cc1 | inactive | – |
| Cc1c(N(C)C)c(=O)n(-c2ccccc2)n1C | inactive | – |
| CC(C)c1ccc(C(C)C)cc1 | – | 171 µM (active) |
| COc1c(Cl)c(Cl)c(Cl)c(Cl)c1Cl | inactive | – |
| CC(=O)OCCOC(C)=O | inactive | – |
| C=CCOC(=O)CCC1CCCCC1 | inactive | – |
| NC(=O)NC1NC(=O)NC1=O (configuration not stated) | inactive | – |

Test system: not listed separately
Assay: ATG_VDRE_CIS: Attagene CIS-FACTORIAL HepG2 Assay for human Vitamin D Receptor Element (VDRE) (AID 2282968)
Conditions: HepG2 VDRE cis-reporter transcription, actives raise or lower the signal
Method in brief: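 In transiently transfected HepG2 liver cells, gain or loss of reporter mRNA after 24 h exposure is scored relative to DMSO, using fluorescence detection by capillary electrophoresis of RT-PCR products.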

| SMILES | outcome | AC50 |
| --- | --- | --- |
| O=[N+]([O-])c1ccc(Nc2ccc(Nc3ccccc3)c(S(=O)(=O)O)c2)c([N+](=O)[O-])c1 | inactive | – |
| CC(C)(C)c1n[nH]c(=S)n(N)c1=O | inactive | – |
| COc1ccc(OC)c(OC)c1 | inactive | – |
| CCCCCC(=O)OCCc1ccccc1 | inactive | – |
| NC(N)=NC(=O)c1nc(Cl)c(N)nc1N | inactive | – |
| O=C(O)Cc1cccc2ccccc12 | inactive | – |
| CC(=O)OCc1ccc2c(c1)OCO2 | inactive | – |
| CCCC(=O)OCCC(C)CCC=C(C)C (configuration not stated) | inactive | – |
| CCCCCCCCC=O | inactive | – |
| CCC(O)CO (configuration not stated) | inactive | – |
| O=C1NC(=O)c2ccccc21 | inactive | – |
| CC1(C)[C@H](C(=O)OCc2cccc(Oc3ccccc3)c2)[C@@H]1C=C(Cl)Cl | inactive | – |
| CC1(C)OC[C@@H]2O[C@@]3(C(=O)O)OC(C)(C)O[C@H]3[C@@H]2O1 | inactive | – |
| CCCCc1ccc(N)cc1 | inactive | – |
| S=C(S)NCCNC(=S)S | inactive | – |
| OCC(CO)(CO)COCC(CO)(CO)CO | inactive | – |

| SMILES | outcome | AC50 |
| --- | --- | --- |
| O=C(O)c1snc(Cl)c1Cl | – | 161 µM (active) |
| Cc1ccc(C(C)C)cc1O | – | 26.9 µM (active) |
| Nc1ccc(S(=O)(=O)O)c(N)c1 | inactive | – |
| CC(C)(CO)[N+](=O)[O-] | inactive | – |
| CCCC/C=C\CCCCCCCCCC=O | inactive | – |
| CCC(=O)OCc1ccccc1 | inactive | – |
| CO[Si](CCCn1c(=O)n(CCC[Si](OC)(OC)OC)c(=O)n(CCC[Si](OC)(OC)OC)c1=O)(OC)OC | inactive | – |
| Cc1ccccc1C=O | inactive | – |
| Nc1cccc(S(=O)(=O)c2cccc(N)c2)c1 | inactive | – |
| O=C(O)CCCCCCCCCCC(=O)O | inactive | – |
| O=Nc1ccc(Nc2ccccc2)cc1 | – | 30.3 µM (active) |
| Cc1c(N(C)C)c(=O)n(-c2ccccc2)n1C | inactive | – |
| CC(C)c1ccc(C(C)C)cc1 | inactive | – |
| CC(=O)OCCOC(C)=O | inactive | – |
| C=CCOC(=O)CCC1CCCCC1 | inactive | – |
| NC(=O)NC1NC(=O)NC1=O (configuration not stated) | inactive | – |

Target: Nuclear receptor subfamily 1 group I member 3 (Homo sapiens) (UniProt Q14994)
Assay: ATG_CAR_TRANS: Attagene TRANS-FACTORIAL HepG2 Assay for human Constitutive Androstane Receptor (CAR) (AID 2282969; active means hit-call score of the fitted dose curve at least 0.9, where 1 is the maximum;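 further: activators raise reporter mRNA above DMSO so AC50 marks induction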)
Conditions: HepG2 Attagene TRANS-FACTORIAL CAR reporter
Method in brief: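 Readout is reporter mRNA induction, quantified by fluorescent primer extension and capillary electrophoresis after RT-PCR. Cells were HepG2 transiently carrying chimeric NR-Gal4 constructs with GAL4-UAS reporters, treated for 24 h; activity scored upward from DMSO.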

Chain of Nuclear receptor subfamily 1 group I member 3 (Homo sapiens) (Q14994 whole entry, looked up): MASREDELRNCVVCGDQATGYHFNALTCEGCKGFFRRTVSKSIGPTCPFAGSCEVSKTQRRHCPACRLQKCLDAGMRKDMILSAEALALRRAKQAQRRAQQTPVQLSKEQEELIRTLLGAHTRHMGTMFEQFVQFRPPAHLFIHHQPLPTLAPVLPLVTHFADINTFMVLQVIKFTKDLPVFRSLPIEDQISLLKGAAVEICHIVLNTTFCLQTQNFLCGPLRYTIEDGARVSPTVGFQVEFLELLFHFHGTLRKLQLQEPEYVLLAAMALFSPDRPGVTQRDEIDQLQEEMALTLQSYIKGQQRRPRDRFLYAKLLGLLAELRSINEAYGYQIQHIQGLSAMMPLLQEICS

| SMILES | outcome |
| --- | --- |
| CC(C)(C)c1n[nH]c(=S)n(N)c1=O | inactive |
| COc1ccc(OC)c(OC)c1 | inactive |
| CCCCCC(=O)OCCc1ccccc1 | inactive |
| CC(=O)OCc1ccc2c(c1)OCO2 | inactive |
| CCCC(=O)OCCC(C)CCC=C(C)C (configuration not stated) | inactive |
| CCC(O)CO (configuration not stated) | inactive |
| CC1(C)OC[C@@H]2O[C@@]3(C(=O)O)OC(C)(C)O[C@H]3[C@@H]2O1 | inactive |
| CCCCc1ccc(N)cc1 | inactive |
| OCC(CO)(CO)COCC(CO)(CO)CO | inactive |
| CC(C)(CO)[N+](=O)[O-] | inactive |
| O=C[C@@H](O)[C@H](O)[C@H](O)CO | inactive |
| CO[Si](CCCn1c(=O)n(CCC[Si](OC)(OC)OC)c(=O)n(CCC[Si](OC)(OC)OC)c1=O)(OC)OC | inactive |
| Cc1ccccc1C=O | inactive |
